Compound activity (PubChem BioAssay)
Apoferritin bind: binds horse apoferritin like a general anesthetic. AID 485281. Potency, µM (titrated, usually from 77.5 µM), usual class: inhibitors. apoferritin/1-aminoanthracene competitive binding, fluorescence. P02791. 350,000 compounds, 0.074% hits; also: nearly all actives have a fitted effect of over 20% in size
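10 uM apoferritin + 50% sat. 1-AMA, PBS; cpd 10 min RT; Ex380/Em535 endpoint; normalized to free probe vs complex; 4-param Hill fit; propofol titration as pos. ctrl.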
Eya2 phos inh: inhibitors of human Eya2 phosphatase activity; O00167; recombinant Eya2, OMFP fluorescence dephosphorylation (OMFP is methylfluorescein phosphate); Potency, µM (series often up to 76.9 µM), usual class: inhibitors; AID 488837; 330,000 compounds, 0.006% hits
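Eya2 protein (added as 0.2 uM solution) was preincubated with compound for 10 min at ambient temperature in 50 mM HEPES pH 7.5, 50 mM NaCl, 5 uM MgCl2, 0.05% BSA, 1 mM DTT. OMFP (added at 50 uM) then reacted 10 min; fluorescence read at 485/525 nm.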
JMJD2E inh: JMJD2E (human) inhibition. B2RXH2. JMJD2E catalytic domain, FDH-coupled NADH fluorescence (FDH is formaldehyde dehydrogenase). Potency, µM (titrated, usually from 57.1 µM), hits mostly inhibitors. 230,000 compounds, 1.6% hits; active = well fitted inhibition curve with a large enough effect, not every such curve was filed as active; inconclusive = small, poorly fitted or top-dose-only effect, or another doubt; inactive = no such curve, though single readings can be large or run the other way; also: nearly all actives have a fitted effect of over 50% in size
CtBP-E1A blk: CtBP/E1A binding inhibition. AlphaScreen GST-E1A/His-CtBP binding, 1536-well; stronger effect = lower value. activity change, % (test concentration not listed). 340,000 compounds, 0.49% hits. AID 651724; in the data active = activity change below about -65%; inconclusive = mostly about -30% to -63%
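GST-E1A and His-tagged CtBP (125 nM each as 5X stock) were preincubated with pin-transferred compound for 2 h at 37 °C in the dark, then glutathione donor and nickel acceptor beads were added for 1 h before AlphaScreen reading.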
Six1-Eya2 blk: Six1/Eya2 interaction inhibition. 360,000 compounds, 0.56% hits. AlphaScreen GST-Six1/His-Eya2 binding, biochemical; stronger effect = lower value. activity change, % (concentration not given with the values). Q15475+O00167; in the data active = activity change below about -65%; inconclusive = mostly about -30% to -63%
Target sequence (O00167 whole entry, looked up): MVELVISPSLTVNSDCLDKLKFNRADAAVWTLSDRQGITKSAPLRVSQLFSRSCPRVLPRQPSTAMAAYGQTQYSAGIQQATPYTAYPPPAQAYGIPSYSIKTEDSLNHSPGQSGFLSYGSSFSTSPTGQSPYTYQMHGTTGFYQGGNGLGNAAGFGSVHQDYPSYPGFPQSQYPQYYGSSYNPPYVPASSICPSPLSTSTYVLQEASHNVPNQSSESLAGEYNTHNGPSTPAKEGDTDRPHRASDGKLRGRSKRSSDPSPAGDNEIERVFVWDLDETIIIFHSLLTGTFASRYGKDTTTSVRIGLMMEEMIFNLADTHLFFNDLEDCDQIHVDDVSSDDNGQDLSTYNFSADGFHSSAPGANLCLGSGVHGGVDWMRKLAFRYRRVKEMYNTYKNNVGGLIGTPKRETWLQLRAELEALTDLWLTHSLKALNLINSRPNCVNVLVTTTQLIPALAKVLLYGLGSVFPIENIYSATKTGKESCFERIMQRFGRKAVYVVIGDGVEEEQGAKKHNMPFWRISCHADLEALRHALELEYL
Target sequence (Q15475 whole entry, looked up): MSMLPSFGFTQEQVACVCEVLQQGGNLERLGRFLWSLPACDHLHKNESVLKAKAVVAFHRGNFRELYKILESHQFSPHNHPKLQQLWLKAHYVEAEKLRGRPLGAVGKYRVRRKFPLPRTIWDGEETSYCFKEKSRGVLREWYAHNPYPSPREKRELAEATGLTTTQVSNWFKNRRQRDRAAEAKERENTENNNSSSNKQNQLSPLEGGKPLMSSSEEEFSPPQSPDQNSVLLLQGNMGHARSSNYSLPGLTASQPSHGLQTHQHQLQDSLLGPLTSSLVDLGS
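AlphaScreen with GST-Six1 and His-Eya2 (5X mix: 250 nM and 500 nM), glutathione donor and nickel acceptor beads; buffer 50 mM Tris pH 8.0, 300 mM NaCl, 1 mM TCEP; 1 h at 37 C in the dark.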
GALK inh: blocks human galactokinase activity; P51570; Purified GALK, Kinase-Glo residual ATP luminescence; Potency, µM (series often up to 57.5 µM), most hits filed as inhibitors; 270,000 compounds, 0.007% hits; AID 1868
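GALK at 5 nM final was combined with compound, 35 uM ATP and 100 uM galactose in HEPES pH8.0 with MgCl2 and DTT. The reaction ran one hour at room temperature before luminescent ATP detection.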
Numbers stand for hits; ! = not confirmed by another sample. This excerpt belongs to a sample that is enriched for hits. Unless noted, calls follow the shape of the dose curve; as a rule, active = well fitted curve in the direction sought with a large enough effect; inconclusive = small, poorly fitted or top-dose-only effect, or another doubt; inactive = no such curve, though single readings can be large; an effect the other way counts as inactive or inconclusive.

Results for CCOC(=O)Cc1csc(SCn2nnc3ccccc3c2=O)n1 ?
Apoferritin bind: inactive; Eya2 phos inh: inactive; JMJD2E inh: inactive; CtBP-E1A blk: inactive; Six1-Eya2 blk: inactive; GALK inh: inactive

How did Cc1nnc(NC(=O)c2oc3ccccc3c2C)s1 do in these assays?
Apoferritin bind: inactive; Eya2 phos inh: inactive; CtBP-E1A blk: inactive; Six1-Eya2 blk: inactive; GALK inh: inactive

What do the screens show for `COc1ccc(C(=O)O)nc1C`?
Apoferritin bind: inactive; Eya2 phos inh: inactive; JMJD2E inh: 14µM; Six1-Eya2 blk: inactive; GALK inh: inactive

What do the screens show for `CC1(OC(=O)CCc2ccccc2)C(=O)C=C2C=C(c3ccc(C#N)cc3)N(CCc3c[nH]c4ccccc34)C=C2C1=O` (stereo not given)?
Apoferritin bind: inactive; Eya2 phos inh: inactive; JMJD2E inh: 16µM!; CtBP-E1A blk: inactive; Six1-Eya2 blk: inactive; GALK inh: inactive

Results for COc1cc2c(cc1OC)C1(O)C(=O)c3ccc(O)c(C(=O)O)c3OC1CO2 (stereo not given) ?
Apoferritin bind: inactive; JMJD2E inh: inconclusive

Results for Oc1ccccc1/C=N/Nc1nccnc1Cl ?
Apoferritin bind: inactive; Eya2 phos inh: inactive; JMJD2E inh: 25µM; CtBP-E1A blk: -94; Six1-Eya2 blk: -92; GALK inh: inactive

What do the screens show for `Cc1ccc(CN2CCN(/N=C/c3ccc(C(=O)O)cc3)CC2)cc1`?
Apoferritin bind: inactive; Eya2 phos inh: inactive; JMJD2E inh: inactive; CtBP-E1A blk: inactive; Six1-Eya2 blk: inactive; GALK inh: inactive

What do the screens show for `O=C(O)c1cc(O)c2c(c1)[C@H]([C@H]1c3cc(C(=O)O)cc(O)c3C(=O)c3c(O[C@@H]4OC(CO)C(O)C(O)C4O)cccc31)c1cccc(O[C@@H]3OC(CO)C(O)C(O)C3O)c1C2=O` (stereo not given in full)?
Apoferritin bind: inactive; JMJD2E inh: 11µM

Results for Oc1ccc2c(c1)OCC1(O)Cc3cc(O)c(O)cc3C21 (stereo not given) ?
Apoferritin bind: inactive; JMJD2E inh: 14µM; CtBP-E1A blk: inactive; Six1-Eya2 blk: inactive

How did CCNc1cc2n(c(=O)n1)CCc1cc(OC)c(OC)cc1-2 do in these assays?
Apoferritin bind: inactive; Eya2 phos inh: inactive; JMJD2E inh: inconclusive; CtBP-E1A blk: inactive; Six1-Eya2 blk: inconclusive; GALK inh: inactive

Results for Oc1cc(O)c2c(c1)O[C@H](c1ccc(O)c(O)c1)[C@@H](O)C2 ?
Apoferritin bind: inactive; Eya2 phos inh: inactive; JMJD2E inh: 25.1µM; CtBP-E1A blk: inactive; Six1-Eya2 blk: inactive; GALK inh: inactive

Results for Oc1c(N=Nc2ccc(F)cc2)ccc2ccccc12 ?
Apoferritin bind: inactive; Eya2 phos inh: inactive; CtBP-E1A blk: -76; Six1-Eya2 blk: inconclusive; GALK inh: inactive

What do the screens show for `CNc1nc(-c2ccc(S(=O)(=O)N3CCCCC3)cc2)cs1`?
Eya2 phos inh: inactive; Six1-Eya2 blk: inactive

How did CC(=O)NC(C)c1cc(Cl)c2cccnc2c1O (stereo not given) do in these assays?
Eya2 phos inh: inactive

What do the screens show for `Cc1ncc(CO)c(/C=N/NC(=S)Nc2ccc(Cl)c(Cl)c2)c1O`?
Apoferritin bind: inactive; Eya2 phos inh: inactive; JMJD2E inh: inconclusive; Six1-Eya2 blk: inactive; GALK inh: inactive

Results for COC1C(O)C(CO)OC1n1cnc2c(NC3CCCCC3)ncnc21 (stereo not given) ?
Apoferritin bind: inactive

How did O=C(NNC(=O)c1ccccc1[N+](=O)[O-])c1ccccn1 do in these assays?
Apoferritin bind: inactive; Eya2 phos inh: inactive; JMJD2E inh: inactive; CtBP-E1A blk: inactive; Six1-Eya2 blk: -77; GALK inh: inactive

How did O=C(NC(=S)NNC(=O)c1cc2ccccc2cc1O)c1ccco1 do in these assays?
Apoferritin bind: inactive; Eya2 phos inh: inactive; JMJD2E inh: 17.8µM; CtBP-E1A blk: -93.9; Six1-Eya2 blk: -91.4; GALK inh: inactive

How did Oc1ccc(C=NNc2ccccn2)c(O)c1 do in these assays?
CtBP-E1A blk: inactive; Six1-Eya2 blk: -91

How did CCOc1ccccc1NC(=O)CN1C(=O)CC(c2ccc(OC)c(OC)c2)Sc2ccccc21 (stereo not given) do in these assays?
Apoferritin bind: inactive

What do the screens show for `C[C@H](NC(c1cccc2nc(O)c(O)nc12)P(=O)(O)O)c1ccc(Br)cc1` (stereo not given in full)?
Apoferritin bind: inactive

How did COc1ccc(Nc2nc(-c3cccs3)nc3ccccc23)cc1S(=O)(=O)N1CCOCC1 do in these assays?
CtBP-E1A blk: -67; Six1-Eya2 blk: inconclusive

What do the screens show for `CCCNC(=O)c1ccc2c(=O)c(O)c(-c3ccsc3)[nH]c2c1`?
Apoferritin bind: inactive; Eya2 phos inh: inactive; JMJD2E inh: inconclusive; CtBP-E1A blk: -76; Six1-Eya2 blk: inconclusive; GALK inh: inactive

Results for CCOC(=O)C1=C(C)N2C(=C(C#N)[C@@H]1c1ccc(C(=O)OC)cc1)SC[C@@]2(O)C(C)(C)C ?
Apoferritin bind: inactive; Eya2 phos inh: inactive; JMJD2E inh: 20µM; CtBP-E1A blk: inactive; Six1-Eya2 blk: inactive; GALK inh: inactive

What do the screens show for `COc1ccc(-c2cn3nc(N4CCC(C(=O)NCc5cccc(Cl)c5)CC4)sc3n2)cc1`?
Apoferritin bind: inactive

Results for CC(=O)c1c(C)c(C)c2n1CCn1c(C)ccc1-2 ?
Apoferritin bind: inactive; Eya2 phos inh: inconclusive; JMJD2E inh: 22µM; Six1-Eya2 blk: inactive; GALK inh: inactive

How did CN(C)N=Nc1ccc(S(N)(=O)=O)cc1 do in these assays?
Apoferritin bind: inactive; Eya2 phos inh: inactive; JMJD2E inh: inactive; CtBP-E1A blk: inactive; Six1-Eya2 blk: inactive; GALK inh: inactive

How did Cc1[nH]n(-c2ccc(Br)cc2)c(=O)c1/C=N/NC(=O)c1ccccc1 do in these assays?
Apoferritin bind: inactive; Eya2 phos inh: inactive; Six1-Eya2 blk: inactive; GALK inh: inactive

Results for Cc1cccc(NC(=S)NC(=O)C2CC2)c1 ?
Apoferritin bind: 22µM; Eya2 phos inh: inactive; GALK inh: inactive

Results for Cc1ccccc1OC(=O)n1c(=S)oc2cc(Cl)ccc21 ?
Apoferritin bind: inconclusive; Eya2 phos inh: inactive; JMJD2E inh: 28µM; CtBP-E1A blk: inactive; Six1-Eya2 blk: inactive; GALK inh: inactive

How did CCC(C)c1ccccc1OCC(=O)Nc1ccc(S(=O)(=O)Nc2cc(C)on2)cc1 (stereo not given) do in these assays?
Apoferritin bind: inactive

Results for Cc1ncc(CO)c(/C=N/NC(=O)c2cc3c(s2)CCCC3)c1O ?
Apoferritin bind: inactive; Eya2 phos inh: inactive; JMJD2E inh: inconclusive; Six1-Eya2 blk: -88.4; GALK inh: inactive
